Measurements: the supplement of paper PMC8728848
This is one part of a sample in which the strongest signals are shown more often than they occur.

Legend:
Test in all cases: glycan array binding signal (z-score within array); higher = stronger binding
Settings in all cases: glycan notation: IUPAC condensed, linker removed
[1] = molecular target: GalNAc(b1-4)GlcNAc(b1-3)GalNAc(b1-4)GlcNAc
How it was run: (§1)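 Arrays were curated from the Consortium for Functional Glycomics database, 3228 in total, and kept only where the protein sequence was available. Binding is expressed as a within-array Z-score. This score was averaged across arrays of the same protein sequence at different concentrations or buffers and across linkers, and negative values can be read as non-binding.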

Glc(b1-4)Glc = molecular target: Glc(b1-4)Glc
How it was run: as §1

GlcA(b1-3)GlcNAc = molecular target: GlcA(b1-3)GlcNAc
How it was run: as §1

[2] = molecular target: GlcNAc(b1-2)[GlcNAc(b1-4)]Man(a1-3)[GlcNAc(b1-4)][GlcNAc(b1-2)[GlcNAc(b1-6)]Man(a1-6)]Man(b1-4)GlcNAc(b1-4)[Fuc(a1-6)]GlcNAc
How it was run: as §1

GlcNAc(b1-3)Fuc = molecular target: GlcNAc(b1-3)Fuc
How it was run: as §1

[3] = molecular target: GlcNAc(b1-3)Gal(b1-4)GlcNAc
How it was run: as §1

[4] = molecular target: GlcNAc(b1-3)[GlcNAc(b1-6)]Gal(b1-4)GlcNAc
How it was run: as §1

[5] = molecular target: Man(a1-3)[Man(a1-6)]Man(b1-4)GlcNAc(b1-4)GlcNAc
How it was run: as §1

Man(a1-6)Man = molecular target: Man(a1-6)Man
How it was run: as §1

Man(b1-4)GlcNAc = molecular target: Man(b1-4)GlcNAc
How it was run: as §1

[6] = molecular target: Neu5Ac(a2-3)Gal(b1-3)GlcNAc
How it was run: as §1

[7] = molecular target: Neu5Ac(a2-3)Gal(b1-3)[Neu5Ac(a2-6)]GalNAc
How it was run: as §1

Neu5Ac(a2-3)Gal(b1-4)Glc = molecular target: Neu5Ac(a2-3)Gal(b1-4)Glc
How it was run: as §1

[8] = molecular target: Neu5Ac(a2-3)Gal(b1-4)GlcNAc(b1-2)[Neu5Ac(a2-3)Gal(b1-4)GlcNAc(b1-6)]Man(a1-6)[Neu5Ac(a2-3)Gal(b1-4)GlcNAc(b1-2)Man(a1-3)][GlcNAc(b1-4)]Man(b1-4)GlcNAc(b1-4)GlcNAc
How it was run: as §1

[9] = molecular target: Neu5Ac(a2-6)Gal(b1-4)GlcNAc(b1-2)Man(a1-3)[GlcNAc(b1-2)Man(a1-6)]Man(b1-4)GlcNAc(b1-4)GlcNAc
How it was run: as §1

[10] = molecular target: Neu5Ac(a2-6)Gal(b1-4)GlcNAc(b1-3)Gal(b1-4)GlcNAc(b1-6)[Gal(b1-3)]GalNAc
How it was run: as §1

[11] = molecular target: Neu5Ac(a2-8)Neu5Ac(a2-3)Gal(b1-4)Glc
How it was run: as §1

[12] = molecular target: Neu5Gc(a2-6)Gal(b1-4)GlcNAc
How it was run: as §1

[13] = molecular target: Neu5Gc(a2-8)Neu5Gc(a2-6)Gal(b1-4)GlcNAc
How it was run: as §1

B1: EULS2 M1 (Oryza sativa) (protein)
chain: MVYCRANPNYAMTARNGAVVLAPANPKDEYQHWIKDMRWSTSIKDEEGYPAFALVNKATGQAIKHSLGQSHPVRLVPYNPEVMDESVLWTESRDVGNGFRCIRMVNNIYLNFDAFHGDKYHGGVRDGTDIVLWKLCEGDNQRWKIQPYYILEQKLISEEDLNSAVDHHHHHH
glycan array binding signal (z-score) [1]: -0.842 | glycan array binding signal (z-score) (Glc(b1-4)Glc): 2.81 | glycan array binding signal (z-score) (GlcA(b1-3)GlcNAc): 0.171 | glycan array binding signal (z-score) [2]: 2.74 | glycan array binding signal (z-score) (GlcNAc(b1-3)Fuc): -0.923 | glycan array binding signal (z-score) [3]: 0.2 | glycan array binding signal (z-score) [4]: -0.56 | glycan array binding signal (z-score) [5]: 3.41 | glycan array binding signal (z-score) (Man(a1-6)Man): 3.16 | glycan array binding signal (z-score) (Man(b1-4)GlcNAc): -0.283 | glycan array binding signal (z-score) [6]: -0.972 | glycan array binding signal (z-score) [7]: 0.067 | glycan array binding signal (z-score) (Neu5Ac(a2-3)Gal(b1-4)Glc): -0.186 | glycan array binding signal (z-score) [8]: -0.305 | glycan array binding signal (z-score) [9]: -0.661 | glycan array binding signal (z-score) [10]: 0.283 | glycan array binding signal (z-score) [11]: -0.26 | glycan array binding signal (z-score) [12]: 0.007 | glycan array binding signal (z-score) [13]: -0.158
